# Measurements as given in ChEMBL document CHEMBL4296182, “CO-ADD screening of NIH NCI Diversity Set V”.
# For part of these data: Entries with a potency or affinity are not part of this list.
# Legend:
# Staphylococcus aureus = assay: Antibacterial activity against Staphylococcus aureus MRSA ATCC 43300 (CO-ADD:GP_020); MIC in CAMBH media using NBS plates, by Resazurin F(560/590); assay type: functional; details: Concentration 20 uM, ASSAY_TEST Inhibition of Bacterial Growth, detection method Resazurin, Fluorescence (ex560/em590), MEDIA CAMHB, plate type 384well, CORNING #3640, time 18 hr
# Acinetobacter baumannii = assay: Antibacterial activity against Acinetobacter baumannii ATCC 19606 (CO-ADD:GN_034); MIC in CAMBH media using NBS plates, by Resazurin F(560/590); assay type: functional; details: Concentration 20 uM, ASSAY_TEST Inhibition of Bacterial Growth, detection method Resazurin, Fluorescence (ex560/em590), MEDIA CAMHB, plate type 384well, CORNING #3640, time 18 hr
# Escherichia coli = assay: Antibacterial activity against Escherichia coli ATCC 25922 (CO-ADD:GN_001); MIC in CAMBH media using NBS plates, by Resazurin F(560/590); assay type: functional; details: Concentration 20 uM, ASSAY_TEST Inhibition of Bacterial Growth, detection method Resazurin, Fluorescence (ex560/em590), MEDIA CAMHB, plate type 384well, CORNING #3640, time 18 hr
# Klebsiella pneumoniae = details: Concentration 20 uM; ASSAY_TEST Inhibition of Bacterial Growth; detection method Absorption (OD600); MEDIA CAMHB; plate type 384well; NBS; CORNING #3640; time 18 hr
# Candida albicans = details: 20 µM
# Cryptococcus neoformans = details: Concentration 20 uM; ASSAY_TEST Inhibition of Fungal Growth; detection method Resazurin; Absorption (OD600-OD570); plate type 384well; NBS; CORNING #3640
SMILES,Inhibition (Staphylococcus aureus),Inhibition (Acinetobacter baumannii),Inhibition (Escherichia coli),Inhibition (Klebsiella pneumoniae),Inhibition (Candida albicans),Inhibition (Cryptococcus neoformans)
COc1c(NC(C)=O)c2ccccc2c2ccccc12,12.56%,4.74%,1.88%,16.73%,5.3%,-2.59%
CCOc1ccc(/C=C2\CCc3ccccc3C2=O)cc1,-3.91%,-2.84%,-2.65%,4.93%,5.43%,-7.99%
Cc1nc(N)nc(Nc2ccc(C#N)cc2)c1Br,13.25%,-2.28%,22.67%,5.37%,0.12%,-9.52%
COc1cccc(/C=C2\CCc3ccccc3C2=O)c1,5.14%,-13.61%,8.53%,8.43%,9.78%,-15.01%
Cc1nc(Nc2ccc(F)cc2)nc(Nc2ccc(F)cc2)c1[N+](=O)[O-],16.01%,5.04%,5.3%,11.05%,-2.79%,0.25%
C(=N\n1cnnc1)/c1ccc2c(c1)CCC2,10.16%,-8.61%,2.79%,9.91%,12.8%,-5.02%
C=CCN1CCN(c2ccncc2S(=O)(=O)N2CCN(C)CC2)CC1,11.93%,5.76%,5.47%,7.93%,-0.33%,-11.5%
Cc1ccc(S(=O)(=O)NC(=O)Nc2nccs2)cc1,16.17%,-9.13%,9.78%,14.17%,1.46%,-5.56%
Cc1nc2ccccc2nc1N1CCCC1,12.43%,-3.73%,4.2%,6.96%,2.02%,-9.29%
CN(C)C(=O)OCC1COc2ccccc2O1 (stereo not given),14.89%,-13.85%,7.79%,12.42%,-0.21%,-9.62%
CCOc1ccc(NC(=O)Nc2cc(C(C)C)c(O)cc2C)cc1,12.02%,-0.68%,-2.75%,20.87%,4.16%,-21.1%
FC(F)(F)c1cccc(-c2nc3nc(Cl)c(Cl)nc3[nH]2)c1,-14.72%,9.89%,3.39%,6.13%,4.41%,33.54%
N#CCc1cnc2ccccc2n1,13.21%,-15.61%,3.75%,2.07%,-2.07%,-9.92%
Cc1ccc(C(=N)Nc2ccccc2)cc1,11.04%,15.63%,1.43%,18.31%,3.37%,-4.07%
O=C1NC(=S)S/C1=C\c1ccccc1C(=O)O,-3.3%,-13.4%,1.72%,11.85%,14.4%,-5.59%
O=C(OCC(O)COC(=O)c1cccnc1)c1cccnc1,6.08%,10.73%,2.79%,3.04%,1.84%,-7.06%
c1ccc2c(c1)Nc1cc3ccccc3cc1S2,1.39%,-1.02%,3.79%,5.14%,-0.01%,-3.36%
CCN(c1ccccc1)c1nc(Cl)nc2c1cnn2C,9.86%,12.26%,4.23%,13.76%,2.54%,-8.45%
CCC(C)Oc1nc2c(c(=O)n(C)c(=O)n2C)n1C (stereo not given),-1.77%,-5.34%,12.06%,2.01%,1.02%,-11.56%
CSc1nc(N)c(C(=O)NC2CCCCC2)s1,30.14%,-5.51%,5.05%,13.28%,8.55%,-3.08%
CCOC(=O)/C=C/c1ccc(C(=O)OCC)[nH]1,42.73%,10.2%,20.38%,8.24%,7.12%,8.93%
O=C1CCCc2cc3c(cc21)CC1(C3)Cc2cc3c(cc2C1)C(=O)CCC3,15.97%,-9.78%,9.88%,10.84%,3.32%,-3.34%
O=C(O)c1ccc(O)c(O)c1 [PROTOCATECHUIC ACID],11.87%,-8.73%,11.18%,17.43%,-0.18%,-4.26%
O=C1OC(CN(Cc2ccccc2)Cc2ccccc2)CN1/N=C/c1ccc([N+](=O)[O-])o1 (stereo not given),-19.95%,-14.51%,10.29%,6.15%,10.5%,-4.47%
CCOC(=O)Nc1c2ccccc2nc2ccccc12,6.28%,-11.12%,4.72%,16.5%,2.36%,-13.98%
